Assay results taken from PubChem BioAssay (Tox21).
Results filed as inconclusive are left out. Calls of active or inactive are those of the source. Calls come from the whole dose curve; as a rule, active = well fitted curve in the direction sought with a large enough effect in the signal ratio in the repeat runs (not every such curve was filed as active); inconclusive = weak or mixed curves, or a change in a side signal; inactive = no such curve, though single readings can be large or run the other way; the % refers to the signal ratio.

Test: qHTS assay to identify small molecule agonists of the NFkB signaling pathway (AID 1159509)
Settings: NFkB-bla ME-180 cells, beta-lactamase FRET ratio, 5 h; series mostly up to 61 µM
Source text: National Center for Advancing Translational Sciences [NCATS]
NIH Chemical Genomics Center [NCGC]
U.S. Environmental Protection Agency [EPA]
National Institutes of Environmental Health Sciences [NIEHS]
National Toxicology Program [NTP]
U.S. Food and Drug Administration [FDA]
Transcription factors and their stimulated target gene expression play pivotal roles across many cellular processes including responses to environmental stimuli. Proper regulation of associated pathways is critical to maintain cell health and function. Constitutive activation of transcription factor pathways has been implicated in tumors as it may block cellular functions such as apoptosis and lead to invasion and metastasis. One important transcription factor that stimulates gene expression in response to cytokines, UV radiation, and other stimuli is nuclear factor-kappa B (NFkB). To measure activation of the NFkB pathway, the CellSensor NFkB-bla ME-180 cell line (Life Technologies, Carlsbad, CA) that stably expresses beta-lactamase reporter gene under the regulation of a NF-kB response element was used. This assay allows measurement of the NFkB pathway activity induced by compounds in a ME-180 cell line. This system quantitates NF-kB activity using a FRET-based assay system where beta-lactamase expression disrupts FRET, allowing for fluorescent measurement of activity. This cell line has been used to screen the Tox21 10K compound library and to identify compounds that induce the NFkB pathway activity.
Tox21 Assay Protocol Summary:
NFkB-bla ME-180 cells were dispensed at 2,000 cells/6 uL of assay medium per well into black wall/clear-bottom 1536-well plates using a Multidrop Combi (ThermoFisher Scientific, Waltham, MA) dispenser. After the assay plates were incubated at 37 C and 5% CO2 for an overnight, 23 nL of compounds dissolved in DMSO, positive controls or DMSO only was transferred to the assay plate by a Pintool station (Kalypsys, San Diego, CA). The assay plates were incubated at 37 C and 5% CO2 for 5 hr. One uL of LiveBLAzer B/G FRET substrate (Life Technologies) was added using a Flying Reagent Dispenser (Aurora Discovery, San Diego, CA) and the plates were incubated at room temperature for 1.5 hr. Fluorescence intensity (405 nm excitation, 460 nm and 530 nm emissions) was measured using an Envision plate reader (PerkinElmer, Shelton, CT).

SMILES | outcome
COP(=O)(OC)O/C(C)=C/C(=O)N(C)C | inactive
O=C(NC(O)C(Cl)(Cl)Cl)NC(O)C(Cl)(Cl)Cl (stereo not given) | inactive
C[C@]12C=CC(=O)C=C1CC[C@@H]1[C@@H]2CC[C@@]2(C)[C@H]1CC[C@]2(C)O | inactive
COC1=CC(=O)O[C@@H](/C=C/c2ccccc2)C1 | inactive
CCCN1CCC[C@@H]2Cc3[nH]ncc3C[C@H]21 | inactive
NC(=O)CS(=O)C(c1ccccc1)c1ccccc1 (stereo not given) | inactive
Cn1c(CCCC(=O)O)nc2cc(N(CCCl)CCCl)ccc21 | inactive
CC1=C2[C@H]3OC(=O)[C@@H](C)[C@@H]3CC[C@@]2(C)C=CC1=O | inactive
CCc1cc(OC)c(C[C@H](C)N)cc1OC | inactive
Nc1c(Cl)c(F)nc(OCC(=O)O)c1Cl | inactive
CCC(C)(C#N)N=NC(C)(C#N)CC (stereo not given) | inactive
CC(C)(N)Cc1ccc(Cl)cc1 | inactive
S=C=S | inactive
CCCC[N+](=O)[O-] | inactive
CN(C)C1CCCCC1 | inactive
COc1cccc([C@@]2(O)CCCC[C@@H]2CN(C)C)c1 | inactive
COc1ccc(CN2CCNCC2)c(OC)c1OC | inactive
CCN(CC)CCOC(=O)C(O)(c1ccccc1)c1ccccc1 | inactive
O=C(Cl)C(Cl)Cl | inactive
NCC1(CC(=O)O)CCCCC1 | inactive

SMILES | outcome
C=C(C)[C@H]1CN[C@H](C(=O)O)[C@H]1CC(=O)O | inactive
CN(C)C(=O)Oc1cc(OC(=O)N(C)C)cc(C(O)CNC(C)(C)C)c1 (stereo not given) | inactive
CC(C)(C)NC[C@H](O)c1ccc(O)cc1Cl | inactive
CCCOC(=O)Cc1ccc(OCC(=O)N(CC)CC)c(OC)c1 | inactive
[P]#[In] | inactive
CCC1(c2ccccc2)C(=O)N(COC)C(=O)N(COC)C1=O | inactive
O=C(O)C(Cl)Br (stereo not given) | inactive
C/C=C/CC#N | inactive
CC(C)c1ccc(O)cc1 | inactive
Cc1ccc(S(=O)(=O)N[C@@H](CCCCN)C(=O)CCl)cc1 | inactive
CCSC(=O)Cl | inactive
CC(=O)CN(CC(C)=O)N=O | inactive
CCC1(CC)C(=O)C=CNC1=O | inactive
O=[N+]([O-])CCO | inactive
CCOC1Oc2ccc(OS(C)(=O)=O)cc2C1(C)C (stereo not given) | inactive
C=CC(=O)OCCN(C)C | inactive
Cn1c(N)nc2c3cccnc3ccc21 | inactive
CCOC(=O)C(Cl)Cc1cc(-n2nc(C)n(C(F)F)c2=O)c(F)cc1Cl (stereo not given) | inactive
CCOP(=O)(CN(CCO)CCO)OCC | inactive
CCC1(c2ccccc2)CCC(=O)NC1=O (stereo not given) | inactive
